Screens deposited in PubChem by Broad Institute.
PD-1 reverse act: activators reversing PD-1 mediated T-cell inhibition, primary screen, luminescence, primary human CD4 T cells, PD-L1 beads; CellTiter-Glo 96 h; AID 2316, 2010; activation, % (concentration not given with the values); 29,000 tested, under 10 active; call rule not given here;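 further: 0% = median vehicle wells and 100% = positive control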
NOMO-1 viab: NOMO-1 AML cell viability reduction, primary screen, STK33 inhibitor project, CellTiter-Glo luminescence; NOMO-1 AML viability, 72 h; 37,000 tested, 7.5% active; inhibition, % (concentration not given with the values); in the data active means inhibition above about 80%
MITF inhib: inhibitors of MITF, primary screen, MITF inhibitor project, cell-based, luminescence. TRPM1 promoter luciferase, 24 h. inhibition, % (test concentration not listed). 37,000 tested, 0.28% active. AID 2240, 2010; in the data active means inhibition above about 85%;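 further: human melanocyte line stably carrying TRPM1 promoter luciferase reporter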
ROS inducer: ROS inducers in U2OS cancer cells, primary screen, cell-based, H2DCF-DA fluorescence; U2OS ROS induction; 46,000 tested, 2% active; ROS induction (% of piperlongumine), % at 10 µM; in the data active means ROS induction above about 79%, passing the limit was not always enough;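 further: 0% = DMSO vehicle median and 100% = reference compound median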
YB-1 expression: inhibitors of YB-1 gene expression, primary screen, cell-based, fluorescence | U2OS, qRT-PCR YB-1 vs CDIP delta delta Cp, 16 h; stronger effect = higher value; zero = DMSO, each unit about twofold | delta delta Cp (YB-1 minus CDIP) (test concentration not listed) | 30,000 tested, 0.37% active;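 active means delta delta Cp rounded down to an integer at or above 3, about 3 SD of DMSO wells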;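 further: higher means less YB-1 transcript or more CDIP transcript relative to DMSO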
* hit, by the source's call; ? = inconclusive; nt = no result shown. Shown is part of a subset that was picked to be rich in hits.

SMILES	PD-1 reverse act	NOMO-1 viab	MITF inhib	ROS inducer	YB-1 expression
C=CCNC(=O)[C@@H]1[C@H]2C(=O)O[C@H](c3ccccc3)[C@H](c3ccccc3)N2[C@H](c2ccc(OCCO)cc2)[C@@]12C(=O)N(C(=O)OCCOC)c1ccc(C#Cc3ccc(OC)cc3)cc12	nt	nt	nt	9.1	0.587
Oc1c(C(Nc2cccnc2)c2ccccc2F)ccc2cccnc12 (configuration not stated)	nt	115.7*	58.6	nt	nt
O=C1CCCC2=C1C(c1ccccc1Cl)N=C(Nc1nc3ccccc3s1)N2 (configuration not stated)	-0.5	115.5*	22.7	178.2*	-0.0709
COc1ccc(S(=O)(=O)N(C)C[C@@H]2Oc3ccc(NS(=O)(=O)c4ccc(F)cc4)cc3C(=O)N([C@@H](C)CO)C[C@@H]2C)cc1	-2.5	10.0	6.6	9.5	18.7*
CC(=O)c1cccc(NC(=O)CSc2nc3ccccc3c(=O)n2-c2ccccc2)c1	-0.2	14.2	5.9	26.8	nt
C=CCNC(=O)[C@@H]1[C@H]2C(=O)O[C@H](c3ccccc3)[C@H](c3ccccc3)N2[C@H](c2ccc(OCCO)cc2)[C@@]12C(=O)N(C(=O)OCCOC)c1ccc(C#CCC(C(=O)OC)C(=O)OC)cc12	nt	nt	nt	132.2*	0.0319
CCC(C)c1ccc(NC(=O)c2ccc(N(CC)CC)cc2)cc1 (configuration not stated)	1.1	119.9*	-5.8	54.0	0.172
CCS(=O)(=O)CCSc1nc(-c2ccccc2)cc(-c2ccccc2)c1C#N	nt	nt	nt	98.1*	nt
CC(C)NC(=O)N(C)C[C@H]1Oc2c(NS(=O)(=O)c3cn(C)cn3)cccc2C(=O)N([C@H](C)CO)C[C@@H]1C	1.5	2.7	-3.8	?	-0.507
C=C(C)C(=O)O[C@H]1[C@H]2C(=C)C(=O)O[C@@H]2C[C@@H](C)[C@@H]2O[C@@H]2C(=O)[C@](C)(O)[C@@H]1OC(C)=O	-19.7	122.2*	-9.9	81.9*	0.117
CCCC1=CC(=O)C(O)C1O (configuration not stated)	0.7	7.1	-12.5	-7.0	1.15
NC(=O)CSc1nnc(-c2cccs2)n1-c1ccccc1	nt	0.4	3.4	nt	nt
CCOC(=O)C1CCN(C(c2cccc(Cl)c2)c2c(NC(C)=O)sc3c2CCCC3)CC1 (configuration not stated)	-0.2	109.1*	23.8	57.2	-0.287
COc1cccc(OCc2nc(-c3ccc(OC)c(OC)c3)no2)c1	nt	-4.7	-18.0	nt	nt
COc1ccc(C(=O)CSc2n[nH]c(-c3ccc(C)cc3)n2)cc1	nt	14.1	-37.2	nt	nt
CC(C)NC(=O)N(C)C[C@H]1Oc2c(NC(=O)Nc3ccc(C(F)(F)F)cc3)cccc2C(=O)N([C@H](C)CO)C[C@H]1C	-3.5	114.7*	12.3	1.8	-0.207
CCCCN1C(=O)[C@H]2Cc3c([nH]c4ccccc34)[C@H](c3ccc(OC)cc3)N2C1=O	-1.4	51.8	-4.5	10.4	-1.13
C[C@H](CO)N1C[C@H](C)[C@H](CN(C)Cc2ccc(Oc3ccccc3)cc2)Oc2ccc(NS(=O)(=O)c3cccs3)cc2CC1=O	-0.8	31.7	-3.9	21.6	-0.181
Cc1ccc(S(=O)(=O)Nc2ccc3c(c2)C(=O)N([C@H](C)CO)C[C@H](C)[C@@H](CN(C)S(=O)(=O)c2ccc(C)cc2)OCCCC[C@@H](C)O3)cc1	nt	60.7	8.9	19.1	0.128
C[C@H](CO)N1C[C@H](C)[C@H](CN(C)Cc2ccc(C(=O)Nc3ccccc3N)cc2)Oc2c(NC(=O)C3CC3)cccc2C1=O	-1.4	122.0*	30.4	7.8	0.237
C[C@@H]1CN([C@@H](C)CO)C(=O)Cc2cc(N(C)C)ccc2O[C@@H]1CN(C)Cc1ccc(Cl)c(Cl)c1	-8.1	126.9*	33.2	5.1	-0.414
N#C/C(=C\c1ccc(C2=CCOc3ccccc32)s1)S(=O)(=O)c1ccccc1	nt	nt	nt	-6.9	nt
COc1ccc(NC(=O)Nc2ccc3c(c2)CC(=O)N([C@@H](C)CO)C[C@H](C)[C@@H](CN(C)Cc2ccc(C(F)(F)F)cc2)O3)cc1	nt	50.7	11.5	14.0	-0.42
COc1ccc(OC)c(NC(=O)Cn2nc([N+](=O)[O-])cc2C)c1	nt	-13.5	-18.1	nt	nt
CC(=O)Nc1nonc1-c1nc2ccccc2n1Cc1cccc2ccccc12	nt	118.3*	37.8	nt	nt
SMILES	PD-1 reverse act	NOMO-1 viab	MITF inhib	ROS inducer	YB-1 expression
C[C@@H]1CN([C@@H](C)CO)C(=O)c2cc(NS(=O)(=O)c3ccc(Cl)cc3)ccc2O[C@@H]1CN(C)Cc1ccc(C(F)(F)F)cc1	-1.6	123.4*	38.2	14.1	0.18
O=C(Cn1nc(Cc2cccnc2)c2ccccc2c1=O)N1CCCC1	nt	nt	nt	-15.3	nt
CO[C@H]1O[C@H](CO)[C@@H](OC(=O)CCc2ccccc2)[C@H](OC(=O)c2cc3ccccc3[nH]2)[C@H]1OC(=O)c1cc2ccccc2[nH]1	nt	nt	nt	10.2	0.0547
Cc1ccc(S(=O)(=O)N2Cc3ccccc3C(C)CC23CCCCC3)cc1 (configuration not stated)	-0.2	88.0*	-6.5	-5.1	0.312
C[C@H](CO)N1C[C@H](C)[C@@H](CN(C)CC2CCCCC2)Oc2ccc(NC(=O)Nc3ccc(C(F)(F)F)cc3)cc2C1=O	-0.9	126.8*	2.1	-1.7	-0.336
CC(C)C[C@@H](NC(=O)OCC1c2ccccc2-c2ccccc21)C(=O)O	nt	-5.3	-54.9	-0.9	0.318
CC(C)NC(=O)N(C)C[C@H]1Oc2ccc(NC(=O)Nc3ccc(C(F)(F)F)cc3)cc2CC(=O)N([C@H](C)CO)C[C@H]1C	0.7	?	13.7	0.7	-0.19
CCC(C)NC(=O)c1ccc(N(CC)CC)cc1 (configuration not stated)	0.7	27.6	-15.7	-13.8	-0.971
COc1ccc(C)cc1NC(=O)CNS(=O)(=O)c1ccccc1	-0.9	33.0	8.8	-5.9	nt
CCOC(=O)COc1ccc2c(=O)c(-c3ccccc3OC)c(C(F)(F)F)oc2c1	-4.4	93.2*	0.2	68.5	nt
Cc1ccc(S(=O)(=O)Nc2ccc3c(c2)C(=O)N([C@@H](C)CO)C[C@H](C)[C@@H](CN(C)Cc2ccc(C(F)(F)F)cc2)O3)cc1	-0.3	?	3.0	?	-0.0523
NNC(=O)Cn1nnc(N2CCCC2)n1	-0.2	-6.7	-6.6	20.7	0.799
COc1ccc(-c2cc(C(=O)Nc3cc(Cl)ccc3OC)c3ccccc3n2)cc1	nt	nt	nt	18.8	nt
O=C(c1ccc(Br)cc1)N1Cc2ccccc2NC1=S	0.0	125.0*	-6.3	-8.0	-0.395
Cc1ccc(S(=O)(=O)Nc2ccc3c(c2)CC(=O)N([C@@H](C)CO)C[C@H](C)[C@@H](CN(C)Cc2ccccc2)O3)cc1	0.4	90.6*	-2.2	28.3	0.158
Cc1cc(C)c(NC(=O)CSc2nc(-c3ccccc3)c(-c3ccccc3)[nH]2)c(C)c1	-5.7	101.0*	91.8*	-4.7	nt
C[C@@H]1CN([C@H](C)CO)C(=O)Cc2cc(NC(=O)CCC(F)(F)F)ccc2O[C@H]1CN(C)Cc1ccc(Oc2ccccc2)cc1	-4.0	93.8*	14.3	32.3	-0.176
C[C@@H]1CN([C@@H](C)CO)C(=O)c2cc(NC(=O)Nc3cccc4ccccc34)ccc2O[C@H]1CN(C)Cc1ccccc1	0.0	3.5	1.5	52.0	-0.0184
Cc1noc(C)c1NC(=O)Nc1cccc2c1O[C@@H](CN(C)S(C)(=O)=O)[C@@H](C)CN([C@@H](C)CO)C2=O	-3.3	102.4*	34.4	57.6	-0.103
COc1ccc(NC(=O)Nc2ccc3c(c2)CC(=O)N([C@@H](C)CO)C[C@H](C)[C@@H](CN(C)S(=O)(=O)c2ccc(C)cc2)O3)cc1	-1.7	23.8	-1.3	-12.5	-0.838
